Here are results for six compounds from PubChem BioAssay (EPA / NIEHS).

Assay [1] can be described thus: ATG_TGFb_CIS: Attagene CIS-FACTORIAL HepG2 Assay for human Transforming Growth Factor (TGF) (AID 2282967). Particulars: HepG2 Attagene CIS TGFb reporter, mRNA transcription; actives raise or lower the signal. A digest of the protocol: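 Readout: fluorescently labeled reporter cDNA fragments resolved by capillary electrophoresis after RT-PCR. Transfected HepG2 cells dosed for 24 h; endogenous TF activity at TGFB1-linked cis element; gain or loss fitted relative to DMSO.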

The target of assay [2] is Estrogen receptor (Homo sapiens) (UniProt P03372). The assay is described as follows: ATG_ERa_TRANS: Attagene TRANS-FACTORIAL HepG2 Assay for human Estrogen Receptor alpha (ERa) (AID 2282970; active means hit-call score of the fitted dose curve at least 0.9, where 1 is the maximum). The conditions noted are these: HepG2 Attagene TRANS ERa GAL4 reporter, mRNA. An outline of the steps: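 Human liver HepG2, transient transfection of multiple GAL4-UAS reporter units; TRANS format (exogenous NR-Gal4 chimera). 24 h dosing. Readout: reporter mRNA, RT-PCR, 6-FAM primer extension, HpaI digest, capillary electrophoresis. Positive direction vs DMSO.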

Assay [3] deals with X-box-binding protein 1 (Homo sapiens) (UniProt P17861). The assay is described as follows: ATG_Xbp1_CIS: Attagene CIS-FACTORIAL HepG2 Assay for human X-box Binding Protein 1 (XBP1) (AID 2282972). Particulars: HepG2 XBP1 cis-element reporter, Attagene multiplex; actives raise or lower the signal. An outline of the steps:
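HepG2 cells transiently transfected with multiple cis-element reporter units report endogenous TF activity; 24 h exposure, then reporter mRNA measured by RT-PCR, 6-FAM labelling, HpaI digestion and capillary electrophoresis. Bidirectional fitting versus DMSO.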

In assay [4] the target is Estrogen-related receptor gamma (Homo sapiens) (UniProt P62508). The assay can be described thus: ATG_ERRg_TRANS: Attagene TRANS-FACTORIAL HepG2 Assay for human Estrogen-Related Receptor gamma (ERRg) (AID 2282977; active means hit-call score of the fitted dose curve at least 0.9, where 1 is the maximum;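 further: hits increase reporter signal over DMSO so potencies reflect activators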). Particulars: HepG2 Attagene TRANS reporter, ERRg transactivation. A digest of the protocol:
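HepG2 cells transiently transfected with multiplexed GAL4-UAS reporter units driven by chimeric NR-Gal4 proteins; 24 h exposure. Reporter mRNA quantified by RT-PCR, fluorescent labelling, HpaI digestion and capillary electrophoresis; gain of signal vs DMSO.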

Assay [5] has as its target Bile acid receptor (Homo sapiens) (UniProt Q96RI1). The assay can be described thus: ATG_FXR_TRANS: Attagene TRANS-FACTORIAL HepG2 Assay for Farnesoid X Receptor (FXR) (AID 2282979; active means hit-call score of the fitted dose curve at least 0.9, where 1 is the maximum;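 further: hits raise reporter mRNA above DMSO so AC50 marks FXR activation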). The conditions noted are these: HepG2 Attagene TRANS FXR-GAL4 reporter transcription. An outline of the steps:
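Transient transfection of HepG2 with multiplexed GAL4-UAS reporter units; exogenous FXR-GAL4 chimera. Dose 24 h → TriZol RNA → oligo(dT) RT → PCR, 6-FAM primer extension, HpaI cut → CE. Gain vs DMSO.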

Assay [6] has as its target Oxysterols receptor LXR-alpha (Homo sapiens) (UniProt Q13133). The assay is described as follows: ATG_LXRa_TRANS: Attagene TRANS-FACTORIAL HepG2 Assay for human Liver X Receptor alpha (LXRa) (AID 2282980; active means hit-call score of the fitted dose curve at least 0.9, where 1 is the maximum). The conditions noted are these: HepG2 Attagene TRANS reporter, LXRa transactivation. A digest of the protocol:
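Transfect HepG2 with GAL4-UAS multiplex reporter constructs (TRANS format, chimeric receptor-GAL4); treat 24 h; extract RNA, reverse-transcribe, PCR-amplify, FAM-label, HpaI-digest; resolve fragments by capillary electrophoresis. Upward response vs DMSO.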

The target of assay [7] is Oxysterols receptor LXR-beta (Homo sapiens) (UniProt P55055). The assay can be described thus: ATG_LXRb_TRANS: Attagene TRANS-FACTORIAL HepG2 Assay for human Liver X Receptor beta (LXRb) (AID 2282981; active means hit-call score of the fitted dose curve at least 0.9, where 1 is the maximum). Particulars: HepG2 Attagene TRANS GAL4-LXRb reporter, mRNA. An outline of the steps:
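In this TRANS format, exogenous chimeric NR-Gal4 protein activity, not endogenous factors, drives reporter expression in transfected human HepG2 cells. Exposure lasted 24 h; reporter mRNA was read by fluorescent capillary electrophoresis.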

A short description of assay [8]: ATG_M_06_TRANS: Attagene TRANS-FACTORIAL HepG2 Assay for M06 Transcription Factor (Internal Marker) (AID 2282983; active means hit-call score of the fitted dose curve at least 0.9, where 1 is the maximum). Particulars: HepG2 Attagene TRANS M06 internal marker reporter. A digest of the protocol:
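Transfect HepG2 with MRTUs → dose compounds 24 h → isolate RNA, oligo(dT) RT → PCR with reporter primers → 6-FAM primer extension → HpaI digest → CE fragment analysis. Positive direction vs DMSO.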

Assay [9] addresses Transcriptional activator Myb (Homo sapiens) (UniProt P10242). The assay is described as follows: ATG_Myb_CIS: Attagene CIS-FACTORIAL HepG2 Assay for human Myeloblastosis (Myb) Proto-Oncogene Transcription Factor (AID 2282986). Particulars: HepG2 Attagene CIS-FACTORIAL Myb reporter transcription; actives raise or lower the signal. A digest of the protocol:
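HepG2, transient MRTU transfection (cis-element promoters, endogenous TF activity), 24 h compound exposure. Readout: reporter mRNA via RT-PCR, 6-FAM labeling, HpaI digest, capillary electrophoresis. Gain/loss fit vs DMSO.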

Assay [10] has as its target Nuclear respiratory factor 1 (Homo sapiens) (UniProt Q16656). The assay can be described thus: ATG_NRF1_CIS: Attagene CIS-FACTORIAL HepG2 Assay for human Nuclear Respiratory Factor 1 (NRF1) Orphan Gene (AID 2282987). Particulars: HepG2 NRF1 cis-element reporter, Attagene multiplex; actives raise or lower the signal. An outline of the steps: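 Endogenous NRF1-driven reporter transcription measured in transiently transfected human HepG2 liver cells. Readout: reporter mRNA by RT-PCR and capillary electrophoresis with fluorescence detection, 24 h post-dosing. Gain or loss of signal fitted relative to DMSO baseline.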

The nature of assay [11]: ATG_NFI_CIS: Attagene CIS-FACTORIAL HepG2 Assay for human Nuclear Factor I (NFI) (AID 2282989). Particulars: HepG2 cis-regulatory reporter, NFI response element transcription; actives raise or lower the signal. A digest of the protocol:
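Read-out: reporter mRNA via RT-PCR plus capillary electrophoresis with fluorescence detection. Transiently transfected HepG2 (endogenous TF activity on cis promoters), 24 h compound exposure; gain or loss of signal fitted against DMSO.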

Assay [12] addresses Myc proto-oncogene protein (Homo sapiens) (UniProt P01106). The assay can be described thus: ATG_Myc_CIS: Attagene CIS-FACTORIAL HepG2 Assay for human Myelocytomatosis (Myc) Proto-Oncogene Transcription Factor (AID 2282990). The conditions noted are these: HepG2, Attagene cis-reporter transcription factor activity; actives raise or lower the signal. An outline of the steps: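 HepG2 cells transiently transfected with multiple cis-promoter-driven reporter transcription units, so endogenous TF activity is read. After 24 h compound exposure, reporter mRNA was quantified by RT-PCR, 6-FAM labelling, HpaI digestion and capillary electrophoresis; bidirectional fit versus DMSO.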

In assay [13] the target is Glucocorticoid receptor (Homo sapiens) (UniProt P04150). The assay is described as follows: ATG_GR_TRANS: Attagene TRANS-FACTORIAL HepG2 Assay for human Glucocorticoid Receptor (GR) (AID 2282978; active means hit-call score of the fitted dose curve at least 0.9, where 1 is the maximum;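 further: activators score as hits since higher reporter transcript over DMSO is fitted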). Particulars: HepG2 Attagene TRANS GR reporter, mRNA transcription. An outline of the steps:
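Transient MRTU transfection of HepG2 (GAL4-UAS reporters, exogenous NR-GAL4 chimeras), 24 h dosing. Readout: reporter transcript via RT-PCR + capillary electrophoresis fluorescence. Positive direction vs DMSO baseline.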

A short description of assay [14]: ATG_M_32_TRANS: Attagene TRANS-FACTORIAL HepG2 Assay for M32 Transcription Factor (Internal Marker) (AID 2282984; active means hit-call score of the fitted dose curve at least 0.9, where 1 is the maximum;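 further: transcript level of a background control reporter unit measured by RT-PCR and capillary electrophoresis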). Particulars: HepG2 Attagene TRANS M32 internal marker reporter. A digest of the protocol:
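Human hepatoma HepG2, transient MRTU transfection, 24 h treatment. RNA → RT-PCR → fluorescent primer extension → HpaI digest (2 h, 37 C) → CE. Positive-direction fit vs DMSO.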

A short description of assay [15]: ATG_M_19_TRANS: Attagene TRANS-FACTORIAL HepG2 Assay for M19 Transcription Factor (Internal Marker) (AID 2282974; active means hit-call score of the fitted dose curve at least 0.9, where 1 is the maximum). The conditions noted are these: HepG2 Attagene TRANS-FACTORIAL M19 internal marker reporter. An outline of the steps: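 24 h chemical exposure of transiently transfected HepG2 (MRTU library). RNA → oligo(dT) RT → PCR → 6-FAM labelling → HpaI cut → CE fluorescence. Positive-direction fit vs DMSO baseline; background internal-marker readout.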

For assay [16], the target named is Hepatocyte nuclear factor 4-alpha (Homo sapiens) (UniProt P41235). The assay is described as follows: ATG_HNF4a_TRANS: Attagene TRANS-FACTORIAL HepG2 Assay for human Hepatocyte Nuclear Factor 4 alpha (HNF4a) (AID 2282982; active means hit-call score of the fitted dose curve at least 0.9, where 1 is the maximum). Particulars: HepG2 HNF4a transactivation reporter, mRNA readout. A digest of the protocol: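 Cells used were human HepG2, transiently carrying GAL4-UAS reporter units read out against exogenous NR-GAL4 chimeras. Reporter transcript levels after 24 h dosing were quantified by fluorescent RT-PCR and capillary electrophoresis.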
Hepatocyte nuclear factor 4-alpha (Homo sapiens), sequence (P41235 whole entry, looked up, the tested form may be a part): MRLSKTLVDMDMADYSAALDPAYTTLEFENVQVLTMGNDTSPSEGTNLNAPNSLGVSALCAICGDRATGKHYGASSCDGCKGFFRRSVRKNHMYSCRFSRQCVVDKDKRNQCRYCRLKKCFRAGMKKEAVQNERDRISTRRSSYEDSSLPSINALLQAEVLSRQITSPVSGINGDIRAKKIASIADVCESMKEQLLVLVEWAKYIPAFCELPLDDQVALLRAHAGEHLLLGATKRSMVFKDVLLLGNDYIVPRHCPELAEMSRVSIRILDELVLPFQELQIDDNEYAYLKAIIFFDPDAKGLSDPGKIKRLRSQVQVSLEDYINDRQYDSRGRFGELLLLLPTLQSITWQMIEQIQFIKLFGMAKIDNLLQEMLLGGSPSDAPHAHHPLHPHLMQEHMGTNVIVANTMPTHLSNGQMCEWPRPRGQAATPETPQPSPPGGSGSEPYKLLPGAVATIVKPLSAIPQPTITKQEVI

A short description of assay [17]: ATG_VDRE_CIS: Attagene CIS-FACTORIAL HepG2 Assay for human Vitamin D Receptor Element (VDRE) (AID 2282968). The conditions noted are these: HepG2 VDRE cis-reporter transcription, actives raise or lower the signal. A digest of the protocol: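 RT-PCR/CE readout of reporter mRNA; HepG2, transient transfection, 24 h dosing; DMSO baseline; bidirectional analysis.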

Inconclusive results are not listed. Calls of active or inactive are those of the source. How the source made its calls, unless noted: active means hit-call score of the fitted dose curve at least 0.9, where 1 is the maximum; inactive means score below 0.9.

Transcriptional activator Myb (Homo sapiens), sequence (P10242 whole entry, looked up): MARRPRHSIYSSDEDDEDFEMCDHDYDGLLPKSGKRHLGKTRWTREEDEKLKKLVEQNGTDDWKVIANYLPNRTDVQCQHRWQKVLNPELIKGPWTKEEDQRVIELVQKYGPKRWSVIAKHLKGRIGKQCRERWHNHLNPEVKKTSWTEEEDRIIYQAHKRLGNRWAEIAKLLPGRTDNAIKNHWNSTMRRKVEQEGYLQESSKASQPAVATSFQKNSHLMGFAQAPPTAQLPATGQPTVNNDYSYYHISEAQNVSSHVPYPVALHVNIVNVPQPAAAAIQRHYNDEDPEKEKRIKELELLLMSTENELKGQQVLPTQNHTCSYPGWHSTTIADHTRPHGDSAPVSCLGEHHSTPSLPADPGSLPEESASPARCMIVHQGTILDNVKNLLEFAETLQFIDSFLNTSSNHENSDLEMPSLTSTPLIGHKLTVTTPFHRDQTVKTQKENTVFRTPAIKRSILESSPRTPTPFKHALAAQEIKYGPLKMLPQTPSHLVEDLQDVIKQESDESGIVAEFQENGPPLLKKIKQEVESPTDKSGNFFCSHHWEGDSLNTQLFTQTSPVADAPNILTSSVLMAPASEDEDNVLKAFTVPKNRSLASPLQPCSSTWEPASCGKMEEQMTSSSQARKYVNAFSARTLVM
Nuclear respiratory factor 1 (Homo sapiens), sequence (Q16656 whole entry, looked up): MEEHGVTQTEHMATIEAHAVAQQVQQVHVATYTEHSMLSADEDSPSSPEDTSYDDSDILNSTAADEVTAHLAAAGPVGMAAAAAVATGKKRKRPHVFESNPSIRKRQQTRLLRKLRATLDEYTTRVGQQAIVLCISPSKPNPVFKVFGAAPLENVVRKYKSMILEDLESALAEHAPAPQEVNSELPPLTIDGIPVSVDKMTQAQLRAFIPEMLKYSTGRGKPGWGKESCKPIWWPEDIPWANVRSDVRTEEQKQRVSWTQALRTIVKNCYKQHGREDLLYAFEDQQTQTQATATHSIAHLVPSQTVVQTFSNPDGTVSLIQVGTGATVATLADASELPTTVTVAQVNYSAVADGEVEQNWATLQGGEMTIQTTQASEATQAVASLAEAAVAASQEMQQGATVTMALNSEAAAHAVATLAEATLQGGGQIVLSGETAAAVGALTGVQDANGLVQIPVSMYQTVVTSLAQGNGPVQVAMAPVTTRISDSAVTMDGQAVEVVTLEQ
Myc proto-oncogene protein (Homo sapiens), sequence (P01106 whole entry, looked up): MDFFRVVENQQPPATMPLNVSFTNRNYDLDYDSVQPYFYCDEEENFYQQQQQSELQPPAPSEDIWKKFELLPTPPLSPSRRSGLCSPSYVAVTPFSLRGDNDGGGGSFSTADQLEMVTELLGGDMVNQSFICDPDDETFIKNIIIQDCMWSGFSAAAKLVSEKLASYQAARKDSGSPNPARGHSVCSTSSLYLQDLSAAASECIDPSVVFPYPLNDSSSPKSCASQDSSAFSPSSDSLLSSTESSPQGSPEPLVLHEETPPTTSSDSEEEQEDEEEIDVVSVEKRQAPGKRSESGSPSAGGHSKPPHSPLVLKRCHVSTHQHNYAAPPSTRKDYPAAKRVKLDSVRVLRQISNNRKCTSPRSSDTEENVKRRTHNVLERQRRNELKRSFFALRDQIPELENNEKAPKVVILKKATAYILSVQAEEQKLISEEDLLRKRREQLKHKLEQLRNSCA
Estrogen-related receptor gamma (Homo sapiens), sequence (P62508 whole entry, looked up, the tested form may be a part): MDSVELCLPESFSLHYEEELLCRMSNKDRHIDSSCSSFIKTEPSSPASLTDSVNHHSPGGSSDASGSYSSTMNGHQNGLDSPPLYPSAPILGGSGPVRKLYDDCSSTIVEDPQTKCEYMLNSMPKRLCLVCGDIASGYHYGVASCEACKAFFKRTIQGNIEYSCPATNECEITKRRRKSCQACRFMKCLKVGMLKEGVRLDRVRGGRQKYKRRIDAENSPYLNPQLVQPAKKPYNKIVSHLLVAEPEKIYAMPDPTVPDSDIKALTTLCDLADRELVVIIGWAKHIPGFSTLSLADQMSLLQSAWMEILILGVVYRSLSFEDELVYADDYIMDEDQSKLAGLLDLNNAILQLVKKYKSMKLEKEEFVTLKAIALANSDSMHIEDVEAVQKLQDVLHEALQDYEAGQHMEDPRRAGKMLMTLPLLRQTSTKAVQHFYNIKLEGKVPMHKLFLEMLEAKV
X-box-binding protein 1 (Homo sapiens), sequence (P17861 whole entry, looked up): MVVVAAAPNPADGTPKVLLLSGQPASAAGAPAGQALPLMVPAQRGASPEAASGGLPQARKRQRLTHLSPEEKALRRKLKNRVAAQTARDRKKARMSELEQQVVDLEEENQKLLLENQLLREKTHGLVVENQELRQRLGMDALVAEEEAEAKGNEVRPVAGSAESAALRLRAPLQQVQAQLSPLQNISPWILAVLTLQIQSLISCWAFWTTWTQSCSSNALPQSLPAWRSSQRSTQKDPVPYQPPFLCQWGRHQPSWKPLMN
Glucocorticoid receptor (Homo sapiens), sequence (P04150 whole entry, looked up, the tested form may be a part): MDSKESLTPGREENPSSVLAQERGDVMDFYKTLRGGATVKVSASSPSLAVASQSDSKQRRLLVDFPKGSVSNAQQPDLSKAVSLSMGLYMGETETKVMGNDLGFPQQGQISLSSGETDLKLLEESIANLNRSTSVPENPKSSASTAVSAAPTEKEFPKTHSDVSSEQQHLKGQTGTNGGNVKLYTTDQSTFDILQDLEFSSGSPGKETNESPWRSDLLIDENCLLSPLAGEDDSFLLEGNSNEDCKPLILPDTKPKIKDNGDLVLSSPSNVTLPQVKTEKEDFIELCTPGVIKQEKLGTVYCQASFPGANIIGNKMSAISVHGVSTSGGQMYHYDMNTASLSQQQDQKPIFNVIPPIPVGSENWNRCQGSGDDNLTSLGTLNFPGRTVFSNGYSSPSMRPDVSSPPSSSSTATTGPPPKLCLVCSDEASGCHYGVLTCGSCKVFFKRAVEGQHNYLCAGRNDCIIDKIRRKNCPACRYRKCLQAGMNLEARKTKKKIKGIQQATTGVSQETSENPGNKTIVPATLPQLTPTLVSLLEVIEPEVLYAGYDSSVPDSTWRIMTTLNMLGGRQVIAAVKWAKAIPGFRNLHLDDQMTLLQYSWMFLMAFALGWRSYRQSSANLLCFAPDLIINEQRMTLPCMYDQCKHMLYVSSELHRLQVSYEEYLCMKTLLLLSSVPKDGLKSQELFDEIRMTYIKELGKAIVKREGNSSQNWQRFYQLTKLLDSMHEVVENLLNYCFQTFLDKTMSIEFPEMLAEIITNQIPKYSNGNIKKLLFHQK
Oxysterols receptor LXR-beta (Homo sapiens), sequence (P55055 whole entry, looked up, the tested form may be a part): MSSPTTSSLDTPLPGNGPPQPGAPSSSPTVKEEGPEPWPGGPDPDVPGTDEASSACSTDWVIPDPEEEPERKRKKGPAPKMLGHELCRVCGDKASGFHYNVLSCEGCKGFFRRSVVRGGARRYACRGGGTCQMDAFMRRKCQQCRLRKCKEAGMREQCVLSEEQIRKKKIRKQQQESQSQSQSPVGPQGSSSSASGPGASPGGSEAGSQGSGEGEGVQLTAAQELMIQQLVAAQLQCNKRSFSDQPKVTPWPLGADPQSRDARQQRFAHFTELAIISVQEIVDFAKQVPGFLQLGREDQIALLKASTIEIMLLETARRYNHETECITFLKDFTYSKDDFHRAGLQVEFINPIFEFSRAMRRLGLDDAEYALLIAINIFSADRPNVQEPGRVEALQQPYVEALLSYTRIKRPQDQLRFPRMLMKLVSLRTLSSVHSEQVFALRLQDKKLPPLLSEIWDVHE
Oxysterols receptor LXR-alpha (Homo sapiens), sequence (Q13133 whole entry, looked up, the tested form may be a part): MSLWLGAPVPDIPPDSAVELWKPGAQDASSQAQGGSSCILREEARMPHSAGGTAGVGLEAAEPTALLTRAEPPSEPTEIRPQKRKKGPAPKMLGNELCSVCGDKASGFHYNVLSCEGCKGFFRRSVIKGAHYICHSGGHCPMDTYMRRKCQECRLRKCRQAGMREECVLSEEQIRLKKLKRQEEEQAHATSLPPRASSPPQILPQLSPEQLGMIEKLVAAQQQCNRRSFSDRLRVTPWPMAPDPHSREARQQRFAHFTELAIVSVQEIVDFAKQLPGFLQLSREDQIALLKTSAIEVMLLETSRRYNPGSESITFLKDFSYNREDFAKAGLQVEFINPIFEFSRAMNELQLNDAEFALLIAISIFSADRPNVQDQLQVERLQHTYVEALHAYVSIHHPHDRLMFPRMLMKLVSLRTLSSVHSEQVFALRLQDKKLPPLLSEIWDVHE
Bile acid receptor (Homo sapiens), sequence (Q96RI1 whole entry, looked up, the tested form may be a part): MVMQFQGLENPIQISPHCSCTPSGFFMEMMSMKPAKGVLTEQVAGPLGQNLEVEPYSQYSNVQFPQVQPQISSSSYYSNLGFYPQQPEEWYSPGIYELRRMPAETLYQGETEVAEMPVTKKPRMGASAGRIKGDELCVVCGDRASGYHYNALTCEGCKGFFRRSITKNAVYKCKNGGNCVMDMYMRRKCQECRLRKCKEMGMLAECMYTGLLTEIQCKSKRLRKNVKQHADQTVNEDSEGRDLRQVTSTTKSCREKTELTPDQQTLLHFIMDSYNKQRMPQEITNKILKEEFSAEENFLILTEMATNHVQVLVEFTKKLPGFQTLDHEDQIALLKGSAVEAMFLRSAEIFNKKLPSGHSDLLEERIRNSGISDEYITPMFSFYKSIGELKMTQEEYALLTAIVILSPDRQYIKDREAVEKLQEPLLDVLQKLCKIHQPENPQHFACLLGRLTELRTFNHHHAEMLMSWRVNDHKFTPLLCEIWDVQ

For `O=C(N[C@@H](c1ccccc1)[C@@H]1CCCCN1)c1cccc(C(F)(F)F)c1Cl`, the compound was called inactive in assay [1], in [2], in [4], in assay [5], in assay [6] and in assay [7]. The outcome in [8], in assay [9] and in [11] was inactive. Moreover, the AC50 (commonly the concentration giving half of the maximal activity seen) in [3] was 33 µM (active); in assay [10], 56.9 µM (active); in assay [12], 54 µM (active).

With `COC(=O)[C@H]1[C@H]2C[C@@H]3c4[nH]c5cc(OC)ccc5c4CCN3C[C@H]2C[C@@H](OC(=O)c2cc(OC)c(OC)c(OC)c2)[C@@H]1OC`, the outcome in assay [1], in assay [3], in assay [13], in [8], in [14] and in assay [9] was inactive. The compound was called inactive in assay [10], in assay [11] and in [12].

Turning to `CCOCCOCCO`, the outcome in [1], in assay [3], in assay [15], in [4], in assay [13] and in [14] was inactive. Further, the outcome in [9], in assay [10], in assay [11] and in assay [12] was inactive.

For the compound `CCCCCCCCCC[N+](C)(C)[O-]`, the compound was classed as inactive in assay [1], in assay [3], in [15], in [4], in assay [13] and in assay [6]. Besides, the compound was classed as inactive in [7], in assay [14], in assay [9], in [10], in assay [11] and in [12].

With `C/C=C/c1ccc(OC)cc1`, the compound was classed as inactive in assay [1], in [3], in assay [15], in [16], in [9] and in [10]. The call in [11] and in assay [12] was inactive.

`Cc1cc(SC2=C(O)C[C@@](CCc3ccc(N)cc3)(C(C)C)OC2=O)c(C(C)(C)C)cc1CO`: the call in assay [1], in assay [3], in assay [15], in assay [4], in assay [7] and in assay [14] was inactive. In addition, the call in assay [9], in assay [10], in assay [11] and in assay [12] was inactive. The AC50 in assay [17] is 5.63 µM (active).
